Screens from PubChem.
An excerpt weighted towards active compounds, which were near 9.4% of everything screened.
FLuc modulator = qHTS profiling assay for firefly luciferase inhibitor/activator using purifed enzyme and Km concentrations of substrates (counterscreen for miR-21 project) | purified FLuc, Km substrates, luminescence inhibition | Potency, µM (series often up to 57.5 µM), inactives show at the highest dose activity change, negative = inhibition, most hits filed as inhibitors | 360,000 tested, 6.9% active;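 also: plate controls were vehicle for no effect and reference inhibitor for full effect; nearly all actives have a fitted effect of over 55% in size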
Target sequence (P08659 whole entry, looked up): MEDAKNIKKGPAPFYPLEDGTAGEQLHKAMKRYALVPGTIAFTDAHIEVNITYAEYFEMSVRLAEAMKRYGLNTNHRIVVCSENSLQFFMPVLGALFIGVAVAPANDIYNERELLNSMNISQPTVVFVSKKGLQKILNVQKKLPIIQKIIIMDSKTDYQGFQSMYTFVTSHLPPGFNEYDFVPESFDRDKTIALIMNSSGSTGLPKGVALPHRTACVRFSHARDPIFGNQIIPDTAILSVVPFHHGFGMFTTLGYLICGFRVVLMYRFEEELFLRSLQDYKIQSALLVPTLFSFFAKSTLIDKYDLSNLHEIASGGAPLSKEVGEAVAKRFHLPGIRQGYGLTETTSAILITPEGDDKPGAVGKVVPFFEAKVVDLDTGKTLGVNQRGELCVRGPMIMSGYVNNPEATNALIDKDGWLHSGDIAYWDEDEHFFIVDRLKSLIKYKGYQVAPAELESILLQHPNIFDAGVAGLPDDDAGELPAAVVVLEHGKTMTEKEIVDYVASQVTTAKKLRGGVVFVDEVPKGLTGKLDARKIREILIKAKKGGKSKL
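Purified P. pyralis luciferase, 10 nM final, with Km-level 10 uM D-luciferin and 10 uM ATP in 50 mM Tris acetate pH 7.5, 10 mM Mg acetate, 0.01% Tween-20, 0.05% BSA; 6-point qHTS titration about 60 µM downward; luminescence read.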
SMN2 splice up = qHTS Assay for Enhancers of SMN2 Splice Variant Expression; 210,000 tested, 2.8% active; HEK293 SMN2-luciferase splicing reporter, luminescence, 30-36 h; Potency, µM (doses to about 46.1 µM), inactives show top-dose activity change, positive = activation, hits mostly activators; also: % of control where 0% means no effect; nearly all actives have a fitted effect of over 55% in size
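HEK293 cells carry an SMN2 minigene-luciferase reporter in which exon 7 inclusion puts luciferase in frame. Cells were seeded at 2000 cells/well, attached for 10-12 hours, then exposed to compounds for 30-36 hours at 37C before ONE-Glo luminescence.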
ELG1 genotoxic = qHTS screen for small molecules that induce genotoxicity in human embryonic kidney (HEK293T) cells expressing luciferase-tagged ELG1; HEK293T ELG1-luciferase reporter, luminescence, 16 h; Potency, µM (top dose mostly 46 µM), for inactives: top-dose activity change, positive = activation, usual class: activators; 330,000 tested, 1.3% active; AID 504466, 2011; also: % of control where 0% means no effect; nearly all actives have a fitted effect of over 60% in size
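16 hr compound incubation (37 °C, 5% CO2) of HEK293T cells carrying luciferase-tagged ELG1; luciferase then measured by ONE-Glo luminescence after 30 min at RT.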
Rab9 promoter act = qHTS Assay for Rab9 Promoter Activators; AID 485297, 2010; Potency, µM (series often up to 9.22 µM), without a hit: top-dose activation, negative = inhibition, most hits filed as activators; 320,000 tested, 2.8% active; Huh7 Rab9 promoter-luciferase reporter, luminescence, 24 h; also: % of control where 0% means no effect; nearly all actives have a fitted effect of over 60% in size
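Luciferase signal after 10 min detection reagent at ambient indicates Rab9 promoter upregulation; stably transfected Huh7 cells were treated 24 h with compound in DMSO at 37 °C, 5% CO2.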
ELG1 DNA repair = qHTS screen for small molecules that inhibit ELG1-dependent DNA repair in human embryonic kidney (HEK293T) cells expressing luciferase-tagged ELG1. HEK293T ELG1-luciferase reporter, luminescence, 16 h; DNA damage induced by 5-fluorouridine. Potency, µM (highest dose often 46.1 µM), inactives show at the top dose activity change, negative = inhibition, usual class: inhibitors. 330,000 tested, 2.3% active. AID 504467, 2011; also: % is scaled to controls: 0 for no effect and ±100 for the full control effect; nearly all actives have a fitted effect of over 55% in size
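Cells (2,000 per well) received 5-fluorouridine plus test compound or DMSO and were incubated 16 hr at 37 °C, 5% CO2. Luciferase activity was read by luminescence 30 min after ONE-Glo addition; signal suppression marked inhibition of damage-induced ELG1 function.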
NPC1 promoter act = qHTS Assay for NPC1 Promoter Activators; Huh7 NPC1 promoter luciferase reporter, 24 h; Potency, µM (highest dose often 9.22 µM), without a hit: at the highest dose activation, actives largely listed as activators; 320,000 tested, 2.4% active; also: % of control where 0% means no effect; nearly all actives have a fitted effect of over 60% in size
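Stably transfected Huh7 (NPC1 promoter→luciferase), 1500 cells/well in Opti-MEM + 10% FBS, 2 h settle, then compound 24 h at 37 °C. Luminescence after 10 min with Amplite reagent.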
Starred values were filed as active, the others as inactive; ? = inconclusive; . = no result given; [ ] = remark or other dose. Calls follow the shape of the dose curve; as a rule, active = well fitted curve in the direction sought with a large enough effect; inconclusive = small, poorly fitted or top-dose-only effect, or another doubt; inactive = no such curve, though single readings can be large; an effect the other way counts as inactive or inconclusive. Potency is read from the fitted curve at half-maximal effect.

SMILES	FLuc modulator	SMN2 splice up	ELG1 genotoxic	Rab9 promoter act	ELG1 DNA repair	NPC1 promoter act
FCCCOc1ccc(-c2nccc(-c3ccccn3)n2)cc1	19µM*	.	?	-0.8%	?	-1.1%
Oc1ccc(N=Nc2n[nH]c(-c3ccc(Cl)cc3)n2)cc1	12µM*	20µM*	2.5%	0.8%	?	5.2%
CCC(C)(C)n1nnnc1C(c1cc2cc(C)cc(C)c2[nH]c1=O)N1CCCC1 (stereo not drawn)	1.7%	6.4%	-0.2%	-3.6%	14.6µM*	-3.4%
O=C(N/N=C/c1cccc([N+](=O)[O-])c1)c1ccc(CN2CCOCC2)cc1	?	2.7%[1.84 µM]	-4.3%	12.7%	-10.3%	-1.5%
CCOC(=O)c1c(C)oc2ncnc(Nc3cc(Cl)ccc3OC)c12	1.9%	.	.	.	.	.
CCc1nnc(SCC(=O)Nc2cccc(C(F)(F)F)c2)c2cc3oc(C)cc3n12	1.9%	.	.	.	.	.
COc1ccc(-n2nc(C(=O)NCC(=O)NCc3ccc(F)cc3)c3ccccc3c2=O)cc1	3.0%	.	-17.7%	-5.9%	16.4µM*	0.7%
COc1ccccc1OCc1cc(C(=O)NCCN2CCCC(O)C2)no1 (stereo not drawn)	0.7%	.	1.8%	2.4%	13.5%	-5.2%
COc1ccc(-c2cc3ccccc3s2)cc1[C@H]1[C@H]2C=CC[C@@H](C)[C@@H]2C(=O)N1Cc1ccccc1	1.35µM*	.	?	2.82µM*	?	3.16µM*
COCCn1c(C)cc(C(=O)CSc2nnc3ccccn23)c1C	1.35µM*	?	0.581µM*	?	?	?
O=c1/c(=C/c2ccco2)sc2nc(-c3ccccc3Br)nn12	6.75µM*	-4.5%	3.6%	5.1%	0.0%	9.0%
COc1cc2c(=O)n(Cc3ccccc3Cl)c(=O)n(CC(=O)Nc3ccccc3)c2cc1OC	-0.9%	4.8%	.	.	.	.
COc1cccc(C2CC(=O)Nc3c2c(=O)n(C)c2ncnn32)c1OC (stereo not drawn)	0.5%	0.9%	.	.	.	.
O=c1[nH]c2ccccc2c(O)c1O	?	3.7%	-9.5%	-0.4%	3.26µM*	0.7%
Clc1ccc(-c2ccccc2)cn1	-13.7%	.	4.9%	-1.1%	28.0%	-1.0%
CC(=O)Cc1nsc(NC(=O)c2ccc(-c3cc(C(F)(F)F)ccc3Cl)o2)n1	-17.8%	?	-11.6%	-15.9%	-17.3%	-14.5%
CN(C)c1ccc(C#Cc2ccc3cc(CCO)oc(=O)c3c2)cc1	1.35µM*	.	17.1%	?	?	3.98µM*
O=C(Nc1ccc(C(=O)N2CCCCC2)cc1)C1=CSCCO1	12µM*	.	?	?	?	2.82µM*
Cc1ccc2c(Cl)c(C(=O)Nc3cc(C)on3)sc2c1	?	?	8.2µM*	2.24µM*	?	2.82µM*
COc1ccc(Cl)cc1NC(=O)CN1C(=O)C(C)(C)c2cc(S(=O)(=O)N3CCCCC3)ccc21	-4.5%	.	.	.	.	.
CCCC(=O)N(c1ccc2oc(-c3ccccc3)c(C(=O)OCC)c2c1)S(=O)(=O)c1ccc(C)cc1	0.2%	15.7%	.	.	.	.
CC(=O)c1c(C)[nH]c(C(=O)OCc2cccc(C)c2)c1C	?	.	?	19.1%	?	26.4%
O=C(CN1C(=O)CCSc2ccccc21)Nc1ccc(C(F)(F)F)cc1	-9.2%	-26.5%	.	.	.	.
Cc1ccc(NC(=O)c2c(Cl)n(C)c3ccccc23)cc1	3.38µM*	?	10.6%	22.8%	?	?
COC(=O)c1ccc(NC(=O)COc2cccc(-n3cnnn3)c2)cc1	-1.9%	.	2.4%	-1.9%	6.1%	0.3%
Cc1ccc(NC(=O)Cn2nc(-c3ccco3)ccc2=O)cc1Cl	-3.3%	.	-0.9%	0.3%	-11.8%	0.7%
Cc1ccc(NC(=O)CN2C(=O)S/C(=C/c3ccc(-c4cccc(C(=O)O)c4)o3)C2=O)cc1	21.3µM*	?	-10.5%	13.4%	?	12.7%
